# Assay results from PubChem BioAssay AID1259318 (Sanford-Burnham Center for Chemical Genomics, 2017).
# Hit rate of the full screen: of about 370,000 compounds, about 3,000 (0.81%) were called active. What follows is part of a selection rich in actives, with near analogues and random picks from the rest. A number with no mark means an inactive call.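 The calls were made as follows: active = activity above about 14% (limit read from the data; passing the limit was not always enough); inactive = the rest.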
# Biological target: Nuclear receptor subfamily 1 group D member 1 (Homo sapiens) (UniProt P20393)
# Test: modulators of Rev-erb alpha DNA binding, primary screen, biochemical, FITC-DNA, fluorescence polarization, uHTS (AID 1259318);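 also: 0% = DMSO wells with 35 nM protein and 100% = DMSO wells with 750 nM protein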
# Conditions: Rev-erbα–FITC-DNA binding, 90 min, at 10 µM, hits give high values
# Nuclear receptor subfamily 1 group D member 1 (Homo sapiens), sequence (P20393 whole entry, looked up): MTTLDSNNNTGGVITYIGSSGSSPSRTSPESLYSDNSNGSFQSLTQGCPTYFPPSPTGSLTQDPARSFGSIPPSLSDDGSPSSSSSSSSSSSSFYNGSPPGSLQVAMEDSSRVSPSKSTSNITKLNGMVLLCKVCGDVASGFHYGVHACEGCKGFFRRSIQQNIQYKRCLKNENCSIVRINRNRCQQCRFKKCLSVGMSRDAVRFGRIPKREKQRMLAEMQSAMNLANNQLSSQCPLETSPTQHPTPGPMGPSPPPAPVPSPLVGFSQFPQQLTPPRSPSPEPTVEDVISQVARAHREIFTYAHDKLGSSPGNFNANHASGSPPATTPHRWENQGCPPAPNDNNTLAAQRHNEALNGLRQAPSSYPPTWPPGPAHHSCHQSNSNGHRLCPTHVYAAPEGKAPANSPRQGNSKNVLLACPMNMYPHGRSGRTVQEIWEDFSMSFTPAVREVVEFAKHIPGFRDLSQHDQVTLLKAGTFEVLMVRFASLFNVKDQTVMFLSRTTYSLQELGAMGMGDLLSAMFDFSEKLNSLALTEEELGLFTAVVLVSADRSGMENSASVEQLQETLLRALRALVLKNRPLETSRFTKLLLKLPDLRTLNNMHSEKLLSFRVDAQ
row,SMILES,activity
1,CN1CCc2nc(SC(C(=O)O)c3ccccc3)c(C#N)c(-c3cccs3)c2C1 (stereo unspecified),-2.52%
2,Cc1ccc(S(=O)(=O)c2c[nH]c3ccc(C)cc3c2=O)cc1,4.77%
3,Cc1ccccc1NC(=O)C1CCN(c2ncccn2)CC1,4.79%
4,CCN(CC)c1ccc2cc(C(N)=O)/c(=N\NC(=O)c3ccncc3)oc2c1,35.1% (active)
5,Cc1cccc(NC(=O)c2cc(S(=O)(=O)N3CCC4(CC3)OCCO4)ccc2F)c1,-2.46%
6,COC(=O)Nc1ccc(S(=O)(=O)N(C)CC(F)(F)C(F)F)cc1,3.77%
7,O=c1cc(N2CCCCC2)c(-c2ccccc2)nn1Cc1cccc(F)c1,30.7% (active)
8,CCOC(=O)c1cn[nH]c1NC(=S)Nc1ccccc1,-3.54%
9,O=C(CC1SC(=Nc2ccccc2)N(Cc2ccccn2)C1=O)Nc1cccc(Cl)c1 (stereo unspecified),1.93%
10,COCCCNc1nc2c(-c3cccc(C(F)(F)F)c3)nnn2c2ccccc12,15.6%
11,Cc1nc2nc(SCC(=O)c3ccccc3)[nH]c2cc1Br,34.1% (active)
12,CC1CCCC(C)N1C(=O)COC(=O)COc1ccccc1C#N (stereo unspecified),8.28%
13,O=C(O)C1=CCCN(CCON=C(c2ccccc2)c2ccccc2)C1,-6.65%
14,O=C(CSc1nc2ccccc2c(=O)n1CCCO)NC1CC1,4.03%
15,O=C(CSc1ccc(-c2ccc(F)cc2)nn1)Nc1ccc2c(c1)OCCO2,-5.86%
16,COc1ccc(C2(C#N)CCC(C(=O)O)CC2)cc1OC1CCCC1 (stereo unspecified),-2.5%
17,CC(C)C(C#CC1CC1)N(Cc1ccc2c(c1)OCO2)C(N)=NC(=O)/C=C/c1cccc(C(F)(F)F)c1 (stereo unspecified),-2.7%
18,Cc1ccc(-n2nc3cc(C)c(NC(=O)c4cccnc4)cc3n2)cc1,36.7% (active)
19,CSc1ccccc1NC(=O)CN(C)CC(=O)Nc1cccc(Br)c1,-5.77%

row,SMILES,activity
1,Cc1cc(=O)oc(C)c1C(=O)NC1CC(C)(C)NC(C)(C)C1,-3.78%
2,CCN1/C(=C\c2ccc3ccccc3[n+]2CC)Sc2cc(C)ccc21,73.3% (active)
3,C=C(C)C1CC=C(C)/C(=N\NC(=O)CNc2ccccc2OC)C1 (stereo unspecified),28.5% (active)
4,Cc1ccc(N(CC(=O)Nc2cc(C)cc(C)c2)S(=O)(=O)c2cccc3nonc23)cc1,0.18%
5,O=c1ccc2c(-c3ccccc3S(=O)(=O)O)c3ccc(O)c(O)c3oc-2c1O,-56.3%
6,CCNC(=O)CC1C(=O)N(c2ccc(OC)cc2)C(=O)N1CCOC (stereo unspecified),-2.32%
7,Nc1nc2c(ncn2[C@@H]2O[C@H](C(=O)N[C@H](Cc3ccccc3)C(=O)NCC3CCCCC3)[C@@H](O)[C@H]2O)c(=O)[nH]1,2.3%
8,COc1ccc(S(=O)(=O)N2CCSCC2)cc1,-4.2%
9,Cc1ccccc1N1CCN(S(=O)(=O)c2ccc3ccccc3c2)CC1,3.07%
10,CCCCCCSc1ccc(-c2nc3ccc(Cl)cn3c2NCc2ccccc2)cc1,24% (active)
11,Cc1ccc(S(=O)(=O)c2c[nH]c3ccc(Cl)cc3c2=O)cc1,136% (active)
12,Cc1cccc(N(CC(=O)Nc2ccc(-c3nc4ccc(C)cc4s3)cc2)S(C)(=O)=O)c1,35.6% (active)
13,CCOC(=O)N1CCN(c2cc(C)c([N+](=O)[O-])cc2F)CC1,-1.95%
14,COc1ccccc1C(=O)Oc1ccc(N2C(=O)CCC2=O)cc1,-3.5%
15,COc1cc(C(=O)OCc2cc(=O)n3ccsc3n2)ccc1OC(C)C,-8.61%
16,CC(C)CCn1c(=O)c2c(nc3n2CCCN3Cc2ccccc2)n(C)c1=O,-1.34%
17,Cc1csc(SCC(=O)Nc2sccc2C#N)n1,-1.85%
18,COc1ccccc1NC(=O)COc1ccc(C(=O)OCC(=O)N(C(C)C)C(C)C)cc1OC,0.89%
19,COc1ccc(-n2nc3c(N4CCC(C(=O)NCc5ccccc5)CC4)nnc(C)c3c2C)cc1,54.2% (active)

row,SMILES,activity
1,O=C(CCc1nnc2ccc(NCc3ccccc3Cl)nn12)NCC1CCN(C2CCCC2)C1 (stereo unspecified),-21.6%
2,c1ccc(-c2cc(-c3nnc4sc(-c5ccccn5)nn34)[nH]n2)cc1,22.2% (active)
3,CN1C(=O)c2ccc(NC(=O)c3c(F)c(F)c(F)c(F)c3F)cc2C1=O,-2.78%
4,COCCCNc1nc2ccccc2nc1NS(=O)(=O)c1ccc(F)cc1,-2.18%
5,COc1cc(NC(=O)c2ccccc2NS(=O)(=O)c2ccc(Cl)s2)cc(OC)c1,0.46%
6,COC(=O)C12C=C3CC(c4ccccc4)=C3C(=O)N1Cc1[nH]c3ccccc3c1C2 (stereo unspecified),-0.17%
7,CCOC(=O)c1c(NC(=O)CN2C(=O)NC3(CCC(C)CC3)C2=O)sc(C)c1CC (stereo unspecified),21.8% (active)
8,O=c1cc(Cl)c2ccccc2n1-c1ccccc1,-2.63%
9,CCOc1ncccc1C(=O)N(CC)CC(=O)Nc1ccc(NC(C)=O)cc1,-1.37%
10,CC(=O)Nc1sc2c(c1C(c1cccc(F)c1)N1CCN(CCO)CC1)CCCC2 (stereo unspecified),-4.11%
11,Cc1ccc(C2=Nc3c(ccc4ccccc34)C(c3ccncc3)=NN2)cc1,3.5%
12,COc1ccc(C(=O)CSc2nccc(=O)[nH]2)cc1,2.06%
13,O=C(NCCCc1ccccc1)[C@H](Cc1ccccc1)NC1(C(=O)NCCc2c[nH]c3ccccc23)CCC1,1.61%
14,COc1ccc(CCNC(=O)CSc2nnc3ccc(-c4ccncc4)nn23)cc1,2.33%
15,C[C@@H]1CN([C@@H](C)CO)C(=O)c2cccc(NC(=O)Nc3cccc4ccccc34)c2O[C@H]1CN(C)S(=O)(=O)c1ccccc1F,-2.31%
16,N#Cc1ccccc1Sc1ccccc1C(=O)OCC(=O)NC1CCCCC1,61.4% (active)
17,O=C(NCc1ccc(Cl)cc1)c1cc(=O)nc2sc(-c3ccccc3)nn12,7.32%
18,Cc1cccc([C@@H]2[C@@H]3C(=O)N(C)C(=O)[C@@H]3[C@@H]3C(=O)Nc4ccccc4C(=O)N23)c1,1.77%
